For one sequence, binding signal results are on record in paper PMC7862700, “An all-to-all approach to the identification of sequence-specific readers for epigenetic DNA modifications on cytosine”.

Common to all, as to assay: DAPPL (digital affinity profiling via proximity ligation, sequencing); 10 mM Tris-HCl pH 7.5, 50 mM NaCl, 1 mM DTT, 4% glycerol, room temperature, 30 min; GST-TFs on glutathione beads, 16-mer random dsDNA library, 0.1% formaldehyde crosslink after washing; high values mean tight binding
One test has as its target T1, FEV (Homo sapiens, UniProt Q99581 1-238).
T1 sequence: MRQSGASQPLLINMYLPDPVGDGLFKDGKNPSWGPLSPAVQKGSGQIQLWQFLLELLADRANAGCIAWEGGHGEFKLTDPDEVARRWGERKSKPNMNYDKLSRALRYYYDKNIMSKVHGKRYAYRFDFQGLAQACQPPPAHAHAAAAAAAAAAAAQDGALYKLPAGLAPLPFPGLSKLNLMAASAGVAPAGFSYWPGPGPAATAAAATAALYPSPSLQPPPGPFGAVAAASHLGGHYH
The settings on record: protein: recombinant; tags: N-terminal GST; dsDNA, one strand shown. In outline:
(§1)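 In yeast, human transcription factors were expressed with a GST fusion, then pulled down on glutathione beads and given DNA barcodes. Pooled with a tag-only sample, they were exposed to 200 nmole of a 16-mer random double-stranded DNA library (Tris/NaCl/DTT/glycerol buffer, room temperature, 30 min), washed, crosslinked with 0.1% formaldehyde, proximity-ligated using BsaI/T4 ligase for 1 h at 37 °C, PCR-amplified and read on an Illumina NextSeq500. Each hexamer's frequency of reads for a factor, divided by the matching frequency for the tag-only sample, gives the binding signal.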

A further test concerns the target ETV5 (Homo sapiens, UniProt P41161 1-510). The settings on record: protein: recombinant; tags: N-terminal GST; dsDNA, one strand shown. A digest of the protocol:
as §1

The target of the next test is HSF1 (Homo sapiens, UniProt Q00613 1-529). The settings on record: protein: recombinant; tags: N-terminal GST; chain copies: 3; dsDNA, one strand shown. In outline: as §1
The next test concerns the target T2, SPIC (Homo sapiens, UniProt Q8N5J4 1-248).
T2 sequence: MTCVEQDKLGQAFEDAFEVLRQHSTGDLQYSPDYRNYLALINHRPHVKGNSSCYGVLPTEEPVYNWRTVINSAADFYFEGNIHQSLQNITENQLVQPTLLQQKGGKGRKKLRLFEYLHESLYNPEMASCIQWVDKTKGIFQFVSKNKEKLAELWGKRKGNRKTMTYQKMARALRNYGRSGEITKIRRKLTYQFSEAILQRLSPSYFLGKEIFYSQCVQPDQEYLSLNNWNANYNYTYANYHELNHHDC
The settings on record: protein: recombinant; tags: N-terminal GST; dsDNA, one strand shown. In outline:
as §1

A further test concerns the target ELF4 (Homo sapiens, UniProt Q99607 1-663). Particulars: protein: recombinant; tags: N-terminal GST; dsDNA, one strand shown. In outline: as §1
Another test addresses T3, ELK4 (Homo sapiens, UniProt P28324-2 1-405).
T3 sequence: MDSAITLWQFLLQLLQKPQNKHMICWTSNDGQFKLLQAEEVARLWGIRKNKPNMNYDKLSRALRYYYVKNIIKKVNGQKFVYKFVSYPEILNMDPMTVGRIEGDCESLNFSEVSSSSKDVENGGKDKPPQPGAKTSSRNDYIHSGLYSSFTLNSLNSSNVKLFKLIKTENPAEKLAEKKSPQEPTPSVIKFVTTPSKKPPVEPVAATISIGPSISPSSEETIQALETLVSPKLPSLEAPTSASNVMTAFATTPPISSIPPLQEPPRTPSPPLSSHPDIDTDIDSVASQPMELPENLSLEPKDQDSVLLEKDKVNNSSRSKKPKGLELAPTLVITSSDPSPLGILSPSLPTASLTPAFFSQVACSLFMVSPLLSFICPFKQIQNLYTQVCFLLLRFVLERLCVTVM
Particulars: protein: recombinant; tags: N-terminal GST; dsDNA, one strand shown. A digest of the protocol:
as §1

For the next test, the target named is T4, ETV2 (Homo sapiens, UniProt O00321 1-342).
T4 sequence: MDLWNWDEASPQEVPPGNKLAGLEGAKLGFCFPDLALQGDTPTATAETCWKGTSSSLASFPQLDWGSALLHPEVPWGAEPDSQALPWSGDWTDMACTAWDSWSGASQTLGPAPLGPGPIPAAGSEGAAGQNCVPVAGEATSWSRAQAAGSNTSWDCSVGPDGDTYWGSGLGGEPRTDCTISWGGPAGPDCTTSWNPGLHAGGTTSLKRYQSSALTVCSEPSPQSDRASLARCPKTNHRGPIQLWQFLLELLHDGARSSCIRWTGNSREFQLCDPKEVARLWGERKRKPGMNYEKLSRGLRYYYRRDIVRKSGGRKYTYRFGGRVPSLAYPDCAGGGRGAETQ
Particulars: protein: recombinant; tags: N-terminal GST; dsDNA, one strand shown. A digest of the protocol: as §1

The target in a further test is T5, ELF3 (Homo sapiens, UniProt P78545 1-371).
T5 sequence: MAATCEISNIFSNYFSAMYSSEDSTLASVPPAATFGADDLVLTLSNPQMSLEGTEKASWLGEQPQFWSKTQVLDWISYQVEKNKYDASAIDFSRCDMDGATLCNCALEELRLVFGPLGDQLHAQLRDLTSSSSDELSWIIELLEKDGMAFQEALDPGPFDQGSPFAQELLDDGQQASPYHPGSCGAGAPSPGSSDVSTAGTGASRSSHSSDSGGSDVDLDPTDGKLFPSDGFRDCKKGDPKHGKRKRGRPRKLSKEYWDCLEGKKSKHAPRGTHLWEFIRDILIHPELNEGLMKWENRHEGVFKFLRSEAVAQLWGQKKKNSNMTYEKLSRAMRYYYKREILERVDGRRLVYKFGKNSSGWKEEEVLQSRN
Particulars: protein: recombinant; tags: N-terminal GST; dsDNA, one strand shown. In outline: as §1

For another test, the target named is CRX (Homo sapiens, UniProt O43186 1-299). Particulars: protein: recombinant; tags: N-terminal GST; dsDNA, one strand shown. In outline: as §1
The target of the next test is ETV1 (Homo sapiens, UniProt P50549 1-477). Particulars: protein: recombinant; tags: N-terminal GST; dsDNA, one strand shown. In outline:
as §1

The target of the next test is T6, ERF (Homo sapiens, UniProt P50548 1-548).
T6 sequence: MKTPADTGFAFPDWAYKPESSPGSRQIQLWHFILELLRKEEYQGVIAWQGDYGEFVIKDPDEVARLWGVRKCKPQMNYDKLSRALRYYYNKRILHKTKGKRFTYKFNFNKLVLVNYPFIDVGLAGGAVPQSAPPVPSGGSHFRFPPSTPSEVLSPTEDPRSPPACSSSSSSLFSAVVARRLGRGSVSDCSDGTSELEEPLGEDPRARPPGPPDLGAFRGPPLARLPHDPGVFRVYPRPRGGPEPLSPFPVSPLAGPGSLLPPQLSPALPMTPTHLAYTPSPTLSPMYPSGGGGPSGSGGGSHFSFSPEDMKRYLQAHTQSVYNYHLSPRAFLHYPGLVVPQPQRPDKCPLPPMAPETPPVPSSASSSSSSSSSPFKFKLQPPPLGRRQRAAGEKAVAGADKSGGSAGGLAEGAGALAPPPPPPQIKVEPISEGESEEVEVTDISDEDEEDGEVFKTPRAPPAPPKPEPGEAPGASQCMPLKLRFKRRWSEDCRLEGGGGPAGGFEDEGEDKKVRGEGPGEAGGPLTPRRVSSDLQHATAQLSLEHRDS
Particulars: protein: recombinant; tags: N-terminal GST; dsDNA, one strand shown. A digest of the protocol:
as §1

A further test concerns the target T7, ETV3L (Homo sapiens, UniProt Q6ZN32 1-361).
T7 sequence: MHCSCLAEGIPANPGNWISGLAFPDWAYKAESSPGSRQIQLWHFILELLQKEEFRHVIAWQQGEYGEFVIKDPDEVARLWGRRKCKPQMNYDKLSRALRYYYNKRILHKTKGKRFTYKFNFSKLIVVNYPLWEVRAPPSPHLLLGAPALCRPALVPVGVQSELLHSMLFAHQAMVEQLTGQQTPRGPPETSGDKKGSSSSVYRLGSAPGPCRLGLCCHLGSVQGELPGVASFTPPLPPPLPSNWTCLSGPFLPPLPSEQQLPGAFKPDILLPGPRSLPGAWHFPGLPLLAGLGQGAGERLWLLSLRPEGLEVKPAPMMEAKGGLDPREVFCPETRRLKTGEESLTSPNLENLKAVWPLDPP
The settings on record: protein: recombinant; tags: N-terminal GST; dsDNA, one strand shown. In outline: as §1

The next test addresses T8, ETS2 (Homo sapiens, UniProt P15036 1-469).
T8 sequence: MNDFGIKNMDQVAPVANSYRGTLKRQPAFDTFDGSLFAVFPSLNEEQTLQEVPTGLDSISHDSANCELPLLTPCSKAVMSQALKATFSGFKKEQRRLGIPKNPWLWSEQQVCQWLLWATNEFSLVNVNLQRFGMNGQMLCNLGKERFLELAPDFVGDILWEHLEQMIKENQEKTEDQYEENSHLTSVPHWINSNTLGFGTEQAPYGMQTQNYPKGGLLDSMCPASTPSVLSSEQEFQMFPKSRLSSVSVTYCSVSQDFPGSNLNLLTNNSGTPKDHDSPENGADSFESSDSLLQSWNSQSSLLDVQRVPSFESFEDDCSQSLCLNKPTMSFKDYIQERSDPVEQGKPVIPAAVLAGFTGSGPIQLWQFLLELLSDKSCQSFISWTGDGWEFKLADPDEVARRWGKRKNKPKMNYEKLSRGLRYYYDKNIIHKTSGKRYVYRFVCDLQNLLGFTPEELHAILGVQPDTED
The settings on record: protein: recombinant; tags: N-terminal GST; dsDNA, one strand shown. In outline:
as §1

The next test addresses T9, SPDEF (Homo sapiens, UniProt O95238 1-335).
T9 sequence: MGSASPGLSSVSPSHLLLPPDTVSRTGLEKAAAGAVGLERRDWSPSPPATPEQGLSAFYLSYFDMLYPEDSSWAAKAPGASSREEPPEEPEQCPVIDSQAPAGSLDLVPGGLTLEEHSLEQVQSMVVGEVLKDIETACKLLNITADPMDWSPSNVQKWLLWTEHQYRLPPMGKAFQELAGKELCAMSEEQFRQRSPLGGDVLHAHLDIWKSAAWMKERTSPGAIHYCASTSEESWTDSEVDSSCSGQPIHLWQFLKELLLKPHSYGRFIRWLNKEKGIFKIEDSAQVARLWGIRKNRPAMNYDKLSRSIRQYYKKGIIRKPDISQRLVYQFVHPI
The settings on record: protein: recombinant; tags: N-terminal GST; dsDNA, one strand shown. In outline:
as §1

The target of the next test is T10, ETV7 (Homo sapiens, UniProt Q9Y603 1-341).
T10 sequence: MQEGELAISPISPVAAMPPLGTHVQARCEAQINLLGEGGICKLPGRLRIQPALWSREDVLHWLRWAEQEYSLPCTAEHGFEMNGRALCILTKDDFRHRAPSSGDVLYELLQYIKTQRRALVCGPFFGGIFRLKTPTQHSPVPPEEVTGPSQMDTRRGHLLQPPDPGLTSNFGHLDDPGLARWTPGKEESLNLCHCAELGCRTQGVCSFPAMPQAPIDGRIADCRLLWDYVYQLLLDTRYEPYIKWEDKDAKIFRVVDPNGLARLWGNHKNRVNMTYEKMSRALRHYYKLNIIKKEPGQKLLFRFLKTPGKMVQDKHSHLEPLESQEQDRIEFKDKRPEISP
Particulars: protein: recombinant; tags: N-terminal GST; dsDNA, one strand shown. In outline: as §1

The target in another test is T11, ELF5 (Homo sapiens, UniProt Q9UKW6-2 1-255).
T11 sequence: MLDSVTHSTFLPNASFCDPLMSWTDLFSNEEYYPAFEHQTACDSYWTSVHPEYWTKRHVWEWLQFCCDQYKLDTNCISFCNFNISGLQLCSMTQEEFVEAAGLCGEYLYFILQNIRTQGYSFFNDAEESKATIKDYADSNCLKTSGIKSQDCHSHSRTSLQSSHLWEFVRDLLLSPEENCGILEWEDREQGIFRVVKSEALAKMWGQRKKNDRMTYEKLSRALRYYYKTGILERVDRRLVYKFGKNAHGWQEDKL
The settings on record: protein: recombinant; tags: N-terminal GST; dsDNA, one strand shown. In outline: as §1

For another test, the target named is T12, ETV3 (Homo sapiens, UniProt P41162-2 1-143).
T12 sequence: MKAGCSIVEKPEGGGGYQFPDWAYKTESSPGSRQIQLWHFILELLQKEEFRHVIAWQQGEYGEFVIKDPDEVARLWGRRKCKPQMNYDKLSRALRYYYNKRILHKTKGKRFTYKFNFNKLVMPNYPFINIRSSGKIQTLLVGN
The settings on record: protein: recombinant; tags: N-terminal GST; dsDNA, one strand shown. A digest of the protocol: as §1

A further test deals with ETV6 (Homo sapiens, UniProt P41212 1-452). The settings on record: protein: recombinant; tags: N-terminal GST; dsDNA, one strand shown. A digest of the protocol: as §1
ETV6, sequence (P41212 whole entry): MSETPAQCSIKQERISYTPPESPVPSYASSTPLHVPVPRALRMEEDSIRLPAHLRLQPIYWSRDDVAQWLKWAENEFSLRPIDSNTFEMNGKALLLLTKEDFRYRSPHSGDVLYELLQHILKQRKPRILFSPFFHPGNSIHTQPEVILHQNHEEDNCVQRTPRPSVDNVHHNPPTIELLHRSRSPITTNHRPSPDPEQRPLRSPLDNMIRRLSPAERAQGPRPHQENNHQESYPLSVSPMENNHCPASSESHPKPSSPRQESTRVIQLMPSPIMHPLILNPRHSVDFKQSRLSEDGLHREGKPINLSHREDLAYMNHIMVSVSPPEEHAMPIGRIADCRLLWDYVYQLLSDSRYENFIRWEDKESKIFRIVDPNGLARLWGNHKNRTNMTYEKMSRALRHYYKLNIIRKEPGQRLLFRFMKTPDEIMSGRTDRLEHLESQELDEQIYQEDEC

ETV1, sequence (P50549 whole entry): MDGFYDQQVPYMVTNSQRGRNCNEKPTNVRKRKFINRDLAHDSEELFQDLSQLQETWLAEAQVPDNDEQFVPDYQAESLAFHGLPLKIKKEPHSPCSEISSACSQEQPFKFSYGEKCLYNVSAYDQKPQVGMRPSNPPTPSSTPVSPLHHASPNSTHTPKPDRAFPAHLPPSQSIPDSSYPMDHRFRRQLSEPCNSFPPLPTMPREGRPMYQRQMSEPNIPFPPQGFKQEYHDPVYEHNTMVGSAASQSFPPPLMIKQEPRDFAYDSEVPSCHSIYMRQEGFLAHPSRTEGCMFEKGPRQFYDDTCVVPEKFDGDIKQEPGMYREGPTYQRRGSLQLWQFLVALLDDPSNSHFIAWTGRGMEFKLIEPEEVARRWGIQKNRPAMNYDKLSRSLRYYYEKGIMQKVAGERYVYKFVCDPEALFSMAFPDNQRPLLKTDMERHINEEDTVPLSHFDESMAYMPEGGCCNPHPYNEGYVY
ETV5, sequence (P41161 whole entry): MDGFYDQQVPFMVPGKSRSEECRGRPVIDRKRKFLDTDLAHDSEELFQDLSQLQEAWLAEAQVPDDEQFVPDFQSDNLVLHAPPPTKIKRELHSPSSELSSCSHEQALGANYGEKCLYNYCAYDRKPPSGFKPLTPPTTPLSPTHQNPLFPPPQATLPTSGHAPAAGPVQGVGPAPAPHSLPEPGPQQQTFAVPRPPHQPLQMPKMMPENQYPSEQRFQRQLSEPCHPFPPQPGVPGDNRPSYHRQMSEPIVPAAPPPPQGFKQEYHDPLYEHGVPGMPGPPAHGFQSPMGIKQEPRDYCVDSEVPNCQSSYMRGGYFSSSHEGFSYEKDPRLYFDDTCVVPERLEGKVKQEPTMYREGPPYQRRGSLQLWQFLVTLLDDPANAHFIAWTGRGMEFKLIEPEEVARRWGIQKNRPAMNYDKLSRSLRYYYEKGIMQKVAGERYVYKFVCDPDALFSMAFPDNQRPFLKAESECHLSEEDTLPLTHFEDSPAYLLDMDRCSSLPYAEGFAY
HSF1, sequence (Q00613 whole entry): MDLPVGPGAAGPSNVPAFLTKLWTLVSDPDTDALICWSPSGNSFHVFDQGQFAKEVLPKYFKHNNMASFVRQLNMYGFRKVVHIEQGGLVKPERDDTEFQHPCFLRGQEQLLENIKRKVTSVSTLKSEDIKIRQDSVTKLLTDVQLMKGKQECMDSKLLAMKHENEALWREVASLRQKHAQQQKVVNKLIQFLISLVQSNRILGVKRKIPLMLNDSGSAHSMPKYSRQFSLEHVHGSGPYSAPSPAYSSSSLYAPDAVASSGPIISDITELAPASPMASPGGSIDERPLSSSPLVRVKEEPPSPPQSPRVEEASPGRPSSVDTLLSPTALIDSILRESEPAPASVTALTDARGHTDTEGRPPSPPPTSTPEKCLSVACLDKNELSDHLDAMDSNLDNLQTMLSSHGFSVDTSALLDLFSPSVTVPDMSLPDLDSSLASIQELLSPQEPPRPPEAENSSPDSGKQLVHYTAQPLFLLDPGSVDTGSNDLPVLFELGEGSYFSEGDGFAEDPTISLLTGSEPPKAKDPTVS
ELF4, sequence (Q99607 whole entry): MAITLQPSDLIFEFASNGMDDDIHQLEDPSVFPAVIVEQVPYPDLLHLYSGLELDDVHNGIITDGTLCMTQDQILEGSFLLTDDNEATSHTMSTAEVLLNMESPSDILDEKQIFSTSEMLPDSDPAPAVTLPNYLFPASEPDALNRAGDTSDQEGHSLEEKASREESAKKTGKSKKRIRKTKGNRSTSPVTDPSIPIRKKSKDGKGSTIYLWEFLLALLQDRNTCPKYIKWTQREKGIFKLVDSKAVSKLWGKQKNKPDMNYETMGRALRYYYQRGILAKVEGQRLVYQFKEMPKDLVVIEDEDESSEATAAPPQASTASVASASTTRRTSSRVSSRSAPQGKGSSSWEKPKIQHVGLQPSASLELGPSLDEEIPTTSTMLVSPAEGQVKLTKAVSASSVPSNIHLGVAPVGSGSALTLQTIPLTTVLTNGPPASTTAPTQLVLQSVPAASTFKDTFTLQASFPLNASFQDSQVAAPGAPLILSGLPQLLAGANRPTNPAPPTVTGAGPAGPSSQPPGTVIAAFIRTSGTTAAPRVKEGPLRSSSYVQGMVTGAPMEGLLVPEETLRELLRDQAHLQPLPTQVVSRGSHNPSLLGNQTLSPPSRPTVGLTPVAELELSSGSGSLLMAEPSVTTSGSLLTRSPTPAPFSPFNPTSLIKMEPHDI
CRX, sequence (O43186 whole entry): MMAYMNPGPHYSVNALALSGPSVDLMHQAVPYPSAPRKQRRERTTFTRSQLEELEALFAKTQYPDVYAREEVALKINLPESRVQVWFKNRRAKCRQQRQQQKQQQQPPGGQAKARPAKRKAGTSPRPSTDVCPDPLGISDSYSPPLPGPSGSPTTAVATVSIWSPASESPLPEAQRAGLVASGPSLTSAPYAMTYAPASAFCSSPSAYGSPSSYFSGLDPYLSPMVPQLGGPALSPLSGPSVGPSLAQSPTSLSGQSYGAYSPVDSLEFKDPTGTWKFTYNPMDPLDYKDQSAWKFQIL

Consider ATTTCT, for which the binding signal was 1.43 fold enrichment (6-mer frequency, TF over GST control) with FEV; 1.39 fold enrichment (6-mer frequency, TF over GST control) with ETV5; 2.3 fold enrichment (6-mer frequency, TF over GST control) with HSF1; 1.49 fold enrichment (6-mer frequency, TF over GST control) in the test with SPIC; 1.4 fold enrichment (6-mer frequency, TF over GST control) with ELF4; 1.66 fold enrichment (6-mer frequency, TF over GST control) with ELK4. Moreover, the binding signal is 1.4 fold enrichment (6-mer frequency, TF over GST control) with ETV2; 1.76 fold enrichment (6-mer frequency, TF over GST control) with ELF3; 1.68 fold enrichment (6-mer frequency, TF over GST control) in the test with CRX; 1.51 fold enrichment (6-mer frequency, TF over GST control) in the test with ETV1; 1.35 fold enrichment (6-mer frequency, TF over GST control) with ERF; 1.49 fold enrichment (6-mer frequency, TF over GST control) with ETV3L. For the same sequence, the binding signal with ETS2 was 1.54 fold enrichment (6-mer frequency, TF over GST control); in the test with SPDEF, 1.4 fold enrichment (6-mer frequency, TF over GST control); in the test with ETV7, 1.47 fold enrichment (6-mer frequency, TF over GST control); with ELF5, 1.5 fold enrichment (6-mer frequency, TF over GST control); with ETV3 it was 1.42 fold enrichment (6-mer frequency, TF over GST control); with ETV6 it was 1.39 fold enrichment (6-mer frequency, TF over GST control).
